Experiment in all cases: PBM; 200 nM protein, PBS
Holding throughout (conditions): dsDNA, one strand shown

Assay [1] concerns the target CRX (Homo sapiens, UniProt O43186 26-111).
In assay [2] the target is CRX (Homo sapiens, UniProt O43186 26-111, E42D).
In assay [3] the target is CRX (Homo sapiens, UniProt O43186 26-111, R41L).
Assay [4] concerns the target ALX4 (Homo sapiens, UniProt Q9H161 200-286).
Assay [5] deals with ALX4 (Homo sapiens, UniProt Q9H161 200-286, Q225E).
The target in the next assay is PRRX1 (Homo sapiens, UniProt P54821 80-166).
Chain of PRRX1 (P54821 80-166): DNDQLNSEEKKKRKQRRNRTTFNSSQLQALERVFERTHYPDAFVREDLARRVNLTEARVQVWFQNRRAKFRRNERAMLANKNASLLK
Assay [6] addresses T1, PAX4 (Homo sapiens, UniProt O43316 9-242).
T1 sequence: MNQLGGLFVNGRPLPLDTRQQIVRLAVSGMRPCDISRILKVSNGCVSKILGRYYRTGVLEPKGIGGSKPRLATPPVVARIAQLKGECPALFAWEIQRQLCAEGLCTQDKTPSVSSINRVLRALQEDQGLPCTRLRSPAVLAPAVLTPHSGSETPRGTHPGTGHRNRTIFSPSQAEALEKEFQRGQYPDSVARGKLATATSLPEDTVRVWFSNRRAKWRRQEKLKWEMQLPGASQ

Assay [7] concerns the target ALX3 (Homo sapiens, UniProt O95076 139-225, N203Q).
Assay [8] concerns the target T2, PAX4 (Homo sapiens, UniProt O43316 9-242, R200Q).
T2 sequence: T1 sequence with R192Q

Assay [9] has as its target T3, PAX4 (Homo sapiens, UniProt O43316 9-242, F177V).
T3 sequence: T1 sequence with F169V

For assay [10], the target named is ALX3 (Homo sapiens, UniProt O95076 139-225).
Chain of ALX3 (Homo sapiens, UniProt O95076 139-225) (O95076 139-225): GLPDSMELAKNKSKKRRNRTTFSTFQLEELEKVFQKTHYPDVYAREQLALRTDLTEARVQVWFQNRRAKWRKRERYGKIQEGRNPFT
The target of assay [11] is T4, PAX4 (Homo sapiens, UniProt O43316 9-242, F177Y).
T4 sequence: T1 sequence with F169Y

Assay [12] addresses ALX3 (Homo sapiens, UniProt O95076 139-225, L168Q).
The target of assay [13] is ALX3 (Homo sapiens, UniProt O95076 139-225, L168V).
Chain of ALX3 (Homo sapiens, UniProt O95076 139-225, L168V) (O95076 139-225 L168V): as the sequence (O95076 139-225) above, with L30V counted along it
For assay [14], the target named is T5, PAX4 (Homo sapiens, UniProt O43316 9-242, R227W).
T5 sequence: T1 sequence with R219W

Assay [15] addresses ALX3 (Homo sapiens, UniProt O95076 139-225, N203S).
The target in the next assay is ALX1 (Homo sapiens, UniProt Q15699 118-204, L144R).
Chain of ALX1 (Q15699 118-204 L144R): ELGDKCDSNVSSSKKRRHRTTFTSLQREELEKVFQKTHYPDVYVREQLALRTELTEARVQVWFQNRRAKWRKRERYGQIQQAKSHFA

Where a chain is given by its changes, count along the chain named.

Chain of ALX4 (Homo sapiens, UniProt Q9H161 200-286) (Q9H161 200-286): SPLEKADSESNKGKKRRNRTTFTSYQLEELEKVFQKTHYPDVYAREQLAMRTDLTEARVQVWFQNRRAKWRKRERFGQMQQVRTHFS
Chain of CRX (Homo sapiens, UniProt O43186 26-111, E42D) (O43186 26-111 E42D): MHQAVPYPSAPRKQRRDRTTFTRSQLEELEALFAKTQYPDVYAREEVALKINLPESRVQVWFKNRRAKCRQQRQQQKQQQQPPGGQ
Chain of ALX3 (Homo sapiens, UniProt O95076 139-225, N203Q) (O95076 139-225 N203Q): as the sequence (O95076 139-225) above, with N65Q counted along it
Chain of ALX4 (Homo sapiens, UniProt Q9H161 200-286, Q225E) (Q9H161 200-286 Q225E): as the sequence (Q9H161 200-286) above, with Q26E counted along it
Chain of CRX (Homo sapiens, UniProt O43186 26-111) (O43186 26-111): as the sequence (O43186 26-111 E42D) above, with D17E counted along it
Chain of CRX (Homo sapiens, UniProt O43186 26-111, R41L) (O43186 26-111 R41L): as the sequence (O43186 26-111 E42D) above, with R16L, D17E counted along it
Chain of ALX3 (Homo sapiens, UniProt O95076 139-225, L168Q) (O95076 139-225 L168Q): as the sequence (O95076 139-225) above, with L30Q counted along it
Chain of ALX3 (Homo sapiens, UniProt O95076 139-225, N203S) (O95076 139-225 N203S): as the sequence (O95076 139-225) above, with N65S counted along it

As to GATCATTA, the binding signal with CRX [1] is 10.8 upbm affinity estimate (log intensity, higher = more binding, comparable within an allelic series); in the assay with CRX [2], 10.7 upbm affinity estimate (log intensity, higher = more binding, comparable within an allelic series); with CRX [3], 10.4 upbm affinity estimate (log intensity, higher = more binding, comparable within an allelic series).

Regarding CAGGACCC, the binding signal in the assay with CRX [1] was 8.22 upbm affinity estimate (log intensity, higher = more binding, comparable within an allelic series); with ALX4 [4], 7.85 upbm affinity estimate (log intensity, higher = more binding, comparable within an allelic series); in the assay with ALX4 [5], 8.07 upbm affinity estimate (log intensity, higher = more binding, comparable within an allelic series); with CRX [2], 8.19 upbm affinity estimate (log intensity, higher = more binding, comparable within an allelic series); with CRX [3], 8.24 upbm affinity estimate (log intensity, higher = more binding, comparable within an allelic series).

TATCAATA: the binding signal with PRRX1 was 11.7 upbm affinity estimate (log intensity, higher = more binding, comparable within an allelic series).

For CGAGGGTC, the binding signal is 8.26 upbm affinity estimate (log intensity, higher = more binding, comparable within an allelic series) in the assay with CRX [1]; 9.09 upbm affinity estimate (log intensity, higher = more binding, comparable within an allelic series) with PAX4 [6]; 8.34 upbm affinity estimate (log intensity, higher = more binding, comparable within an allelic series) with CRX [2]; 7.7 upbm affinity estimate (log intensity, higher = more binding, comparable within an allelic series) with ALX3 [7]; 9.19 upbm affinity estimate (log intensity, higher = more binding, comparable within an allelic series) in the assay with PAX4 [8]; 9.25 upbm affinity estimate (log intensity, higher = more binding, comparable within an allelic series) with PAX4 [9]. For the same sequence, the binding signal in the assay with ALX3 [10] is 7.59 upbm affinity estimate (log intensity, higher = more binding, comparable within an allelic series); with PAX4 [11] it was 9.23 upbm affinity estimate (log intensity, higher = more binding, comparable within an allelic series); in the assay with ALX3 [12], 7.67 upbm affinity estimate (log intensity, higher = more binding, comparable within an allelic series); with ALX3 [13], 7.68 upbm affinity estimate (log intensity, higher = more binding, comparable within an allelic series); in the assay with PAX4 [14], 9.33 upbm affinity estimate (log intensity, higher = more binding, comparable within an allelic series); with CRX [3] it was 8.26 upbm affinity estimate (log intensity, higher = more binding, comparable within an allelic series). The binding signal with ALX3 [15] is 7.71 upbm affinity estimate (log intensity, higher = more binding, comparable within an allelic series).

Consider GACGCCGC, for which the binding signal with CRX [1] was 8.08 upbm affinity estimate (log intensity, higher = more binding, comparable within an allelic series); with PAX4 [6] it was 9.29 upbm affinity estimate (log intensity, higher = more binding, comparable within an allelic series); with CRX [2], 8.14 upbm affinity estimate (log intensity, higher = more binding, comparable within an allelic series); with PAX4 [8] it was 9.2 upbm affinity estimate (log intensity, higher = more binding, comparable within an allelic series); in the assay with PAX4 [9], 9.15 upbm affinity estimate (log intensity, higher = more binding, comparable within an allelic series); in the assay with PAX4 [11], 9.2 upbm affinity estimate (log intensity, higher = more binding, comparable within an allelic series). For the same sequence, the binding signal in the assay with PAX4 [14] was 9.18 upbm affinity estimate (log intensity, higher = more binding, comparable within an allelic series); in the assay with CRX [3] it was 8.18 upbm affinity estimate (log intensity, higher = more binding, comparable within an allelic series).

As for GCCCAGAC, the binding signal with CRX [1] is 8.35 upbm affinity estimate (log intensity, higher = more binding, comparable within an allelic series); with CRX [2], 8.45 upbm affinity estimate (log intensity, higher = more binding, comparable within an allelic series); in the assay with CRX [3], 8.39 upbm affinity estimate (log intensity, higher = more binding, comparable within an allelic series).

CTCATTAA: the binding signal with ALX4 [4] was 13.6 upbm affinity estimate (log intensity, higher = more binding, comparable within an allelic series); in the assay with ALX4 [5], 12.6 upbm affinity estimate (log intensity, higher = more binding, comparable within an allelic series); with ALX3 [7], 8.32 upbm affinity estimate (log intensity, higher = more binding, comparable within an allelic series); in the assay with ALX1, 11.2 upbm affinity estimate (log intensity, higher = more binding, comparable within an allelic series); in the assay with ALX3 [10] it was 12.3 upbm affinity estimate (log intensity, higher = more binding, comparable within an allelic series); in the assay with ALX3 [12] it was 10.1 upbm affinity estimate (log intensity, higher = more binding, comparable within an allelic series). In addition, the binding signal with ALX3 [13] is 9.58 upbm affinity estimate (log intensity, higher = more binding, comparable within an allelic series); in the assay with ALX3 [15], 8.41 upbm affinity estimate (log intensity, higher = more binding, comparable within an allelic series).

Regarding GACTGGCC, the binding signal with ALX3 [7] was 7.82 upbm affinity estimate (log intensity, higher = more binding, comparable within an allelic series); in the assay with ALX3 [10], 7.84 upbm affinity estimate (log intensity, higher = more binding, comparable within an allelic series); with ALX3 [12] it was 7.72 upbm affinity estimate (log intensity, higher = more binding, comparable within an allelic series); with ALX3 [13], 7.77 upbm affinity estimate (log intensity, higher = more binding, comparable within an allelic series); with ALX3 [15], 7.91 upbm affinity estimate (log intensity, higher = more binding, comparable within an allelic series).

Consider AGCCTGGG, for which the binding signal with ALX4 [4] was 7.98 upbm affinity estimate (log intensity, higher = more binding, comparable within an allelic series); with ALX4 [5], 8.23 upbm affinity estimate (log intensity, higher = more binding, comparable within an allelic series).

For the sequence AACAATAC, the binding signal with PRRX1 is 10.9 upbm affinity estimate (log intensity, higher = more binding, comparable within an allelic series).

In the case of CATTAATG, the binding signal with PAX4 [6] was 12.2 upbm affinity estimate (log intensity, higher = more binding, comparable within an allelic series); with PAX4 [8], 11.9 upbm affinity estimate (log intensity, higher = more binding, comparable within an allelic series); with PAX4 [9], 10.5 upbm affinity estimate (log intensity, higher = more binding, comparable within an allelic series); with PAX4 [11] it was 11 upbm affinity estimate (log intensity, higher = more binding, comparable within an allelic series); in the assay with PAX4 [14], 10.9 upbm affinity estimate (log intensity, higher = more binding, comparable within an allelic series).

Turning to TAAATTAA, the binding signal with ALX4 [4] is 13.9 upbm affinity estimate (log intensity, higher = more binding, comparable within an allelic series); in the assay with PAX4 [6], 12.3 upbm affinity estimate (log intensity, higher = more binding, comparable within an allelic series); with ALX4 [5] it was 13.1 upbm affinity estimate (log intensity, higher = more binding, comparable within an allelic series); with ALX3 [7], 8.53 upbm affinity estimate (log intensity, higher = more binding, comparable within an allelic series); in the assay with PAX4 [8], 12 upbm affinity estimate (log intensity, higher = more binding, comparable within an allelic series); in the assay with ALX1, 11.5 upbm affinity estimate (log intensity, higher = more binding, comparable within an allelic series). Further, the binding signal in the assay with PAX4 [9] was 10.6 upbm affinity estimate (log intensity, higher = more binding, comparable within an allelic series); with ALX3 [10], 12.4 upbm affinity estimate (log intensity, higher = more binding, comparable within an allelic series); with PAX4 [11], 11 upbm affinity estimate (log intensity, higher = more binding, comparable within an allelic series); in the assay with ALX3 [12], 10.4 upbm affinity estimate (log intensity, higher = more binding, comparable within an allelic series); with ALX3 [13], 9.89 upbm affinity estimate (log intensity, higher = more binding, comparable within an allelic series); with PAX4 [14], 11 upbm affinity estimate (log intensity, higher = more binding, comparable within an allelic series). Besides, the binding signal was 8.68 upbm affinity estimate (log intensity, higher = more binding, comparable within an allelic series) with ALX3 [15] and 13.4 upbm affinity estimate (log intensity, higher = more binding, comparable within an allelic series) in the assay with PRRX1.

The record behind these values is article PMC11006913.
